Assay outcomes deposited in PubChem BioAssay by several laboratories.
DAT uptake mod = changed hDAT dopamine uptake under cocaine IC80, either direction, primary screen, cocaine antagonist project, cell-based, LLC-PK1 hDAT, [14C]-dopamine uptake, MLSMR | hit rate 1.3% among 110,000 | B-score at 10 µM | Sodium-dependent dopamine transporter (Homo sapiens), Q01959 | LLC-PK1 hDAT cells, [14C]-dopamine uptake with cocaine IC80; actives deviate in either direction;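 active = Z score or B-score, a plate-position-corrected score, falls beyond the plate's 99.7% confidence bounds, in either direction; inactive = both scores lie inside the 99.7% bounds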;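 also: scored against the spread of the other compound wells on the same plate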
PostGolgi yeast = phenotypic screen on post-Golgi transport, primary screen; post-Golgi transport phenotypic cell assay; AID 739, 2007; hit rate 0.9% among 98,000; inhibition, % at 10 µM;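 also: yeast cells grown in 1536-well plates; yeast grown about 18 h at 30C before absorbance read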
D1 allo mod = D1 CRE-luciferase signal change, two-sided – cell-based, HEK293 D1, dopamine EC30, D1 allosteric modulator project, primary screen; hit rate 5.9% among 58,000; D(1A) dopamine receptor (Homo sapiens), P21728; dopamine EC30 potentiation; actives deviate in either direction; B-score at 10 µM;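 active = luminescence count or its row- and column-corrected plate score outside the 99.7% band of the plate's sample wells, on either side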
Cav32 inh = Cav3.2 calcium influx blockers – cell-based, Fluo-4 calcium fluorescence, FDSS, MLSMR library, primary screen | Voltage-dependent T-type calcium channel subunit alpha-1H (Homo sapiens), O95180 | Cav3.2-expressing cells; stronger effect = lower value | B-score at 10 µM | hit rate 4% among 100,000;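 active = single-dose well whose peak fluorescence ratio is a statistical outlier from its plate by either plate-standardised score or position-corrected B-score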
PLAP act = PLAP enzyme activators, biochemical, luminescence, HTS | AID 696, 2007 | hit rate 1.2% among 96,000 | activation fold at 20 µM | Alkaline phosphatase, placental type (Homo sapiens), P05187 | purified PLAP enzyme, luminescent substrate read-out; stronger effect = higher value; in the data active = activation fold above about 2
Target sequence (P05187 whole entry, looked up): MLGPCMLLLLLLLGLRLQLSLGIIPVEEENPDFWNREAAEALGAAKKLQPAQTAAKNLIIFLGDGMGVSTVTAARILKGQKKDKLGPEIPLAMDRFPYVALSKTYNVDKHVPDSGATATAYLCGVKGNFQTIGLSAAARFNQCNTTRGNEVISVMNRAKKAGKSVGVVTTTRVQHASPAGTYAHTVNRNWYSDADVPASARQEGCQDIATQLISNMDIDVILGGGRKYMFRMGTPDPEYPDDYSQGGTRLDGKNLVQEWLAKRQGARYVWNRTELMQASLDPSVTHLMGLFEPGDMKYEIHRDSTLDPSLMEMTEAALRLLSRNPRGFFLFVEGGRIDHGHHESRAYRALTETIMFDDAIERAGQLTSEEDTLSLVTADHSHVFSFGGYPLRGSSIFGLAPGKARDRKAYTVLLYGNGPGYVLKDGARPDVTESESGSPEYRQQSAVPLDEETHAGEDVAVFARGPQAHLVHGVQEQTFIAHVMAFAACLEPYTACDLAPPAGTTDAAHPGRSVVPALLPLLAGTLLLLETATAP
PostGolgi ctrl = growth inhibition of yeast control strain, primary screen, counter-screen for post-Golgi transport modulator project. efflux-deficient yeast background strain, growth absorbance A615, 16 h. inhibition, % at 10 µM. hit rate 5% among 98,000. AID 738, 2007
* marks the source's active call; other numbers are inactive results; . = not tested or not shown. The list is not random: actives were taken first. Their share in the collection is about 12%. Rule as the data show it, unless noted: active = inhibition above about 30%; inactive = the rest.

SMILES	DAT uptake mod	PostGolgi yeast	D1 allo mod	Cav32 inh	PLAP act	PostGolgi ctrl
COc1ccc(-c2nnc(SCC(=O)NCc3ccco3)n2C)cc1	0.924	1.0	-0.376	-0.877	0.9	9.0
Cc1nn(Cc2ccc(F)cc2)c(C)c1NC(=O)c1cnn2c1NC(c1cccs1)CC2C(F)(F)F (stereo not drawn)	2.92*	2.7	.	-3.87	1.9	14.8
O=C(CCSc1ccccc1)Nc1nc2c(s1)CCCC2	-0.795	3.8	.	-2.51	1	19.1
O=S(=O)(N/N=C1\CC(c2ccccc2)Oc2ccccc21)c1ccccc1 (stereo not drawn)	-0.439	2.6	.	-7.66*	1	19.6
CC(C)SC1=NC(C)(C)C=C(/C=C/c2c(Cl)cccc2Cl)N1	0.688	1.1	.	-1.3	1.2	74.1*
COc1cccc(Nc2nc(-c3sc(NC(=O)c4ccco4)nc3C)cs2)c1	0.731	-8.1	.	0.689	1.1	11.8
O=S(=O)(NCCc1csc(-c2ccccc2)n1)c1ccc2c(c1)OCCO2	0.705	-9.8	-0.0439	-6.18*	1.4	16.8
CCOC(=O)c1cc(C)n(CCc2ccccc2)c1C	.	-3.3	-0.991	-3.76*	0.8	14.5
CCCCCCc1nc2ccccc2c(=O)n1NC(=O)c1c(O)c2cccc3c2n(c1=O)CCC3	.	0.5	.	.	1.4	7.3
CN(C)c1nc(OCCNC(=O)Nc2ccccc2)nc(N2CCOCC2)n1	0.00767	3.2	.	0.0548	1.7	8.3
CCOCCCNC(=O)c1ccc2c(c1)OCO2	-0.451	5.6	-0.514	0.173	1	-3.7
CCCCCNC(=O)c1ccc2c(=O)[nH]c3c(C(=O)NCC4CCCO4)sc(=S)n3c2c1 (stereo not drawn)	-0.798	-1.0	-0.159	-3.07	1.6	5.8
O=C(c1ccccc1Oc1ccccc1)N1CCN(c2ccccc2F)CC1	0.0268	-2.4	.	-5.41*	1.4	32.7*
CCCCc1nn(-c2cc(Cl)ccc2OC)c2c1C(=O)CC(C)(C)C2	0.168	-3.5	.	-3.2	1.5	31.7*
Cc1cc(C(=O)c2cnc(/N=C/N(C)C)s2)cc(C)c1O	1.74	-2.2	.	0.871	0.7	1.7
CSc1cccc(NC(=O)CCCOc2ccc(Cl)cc2Cl)c1	0.445	.	.	-0.0715	.	.
Clc1ccc(CN(Cc2ccccc2)C(c2cccs2)c2nnnn2C2CCCC2)cc1 (stereo not drawn)	-0.215	5.3	.	-2.14	1	0.3
Nc1cccc(-c2nc3ccccc3[nH]2)c1	0.343	0.9	-0.666	0.917	.	-0.4
CCN(CCCNC(=O)CC(C(=O)N1CCc2ccccc21)n1ccnc1)c1ccccc1 (stereo not drawn)	2.45	14.1	1.57	-4.62*	1.5	3.3
CCC(C)C(NS(=O)(=O)c1ccc(C)cc1)C(=O)Oc1ccc2c3c(c(=O)oc2c1)CCC3 (stereo not drawn)	1.4	5.5	.	-1.82	1	33.1*
CSCC[C@H](NC(=O)C1CCN(S(=O)(=O)c2ccc(C)cc2)CC1)C(=O)NCc1ccco1	-1.2	-1.3	-0.0335	2.62	1.5	30.9*
O=C(CSc1ncccn1)n1c2c(c3ccccc31)CCCC2	0.00033	-0.8	.	-1.68	1.1	50.7*
O=C(COc1ccc2ccccc2c1)Nc1cccc2cccnc12	-7.56*	-0.6	.	-1.35	1	13.6
CCOC(=O)c1ccc(N2C(=O)C3CC=CCC3C2=O)cc1 (stereo not drawn)	7.85*	-5.5	0.292	0.231	1	-4.6
Cc1ccccc1OCC(=O)Nc1ccccc1N1CCOCC1	0.416	6.5	-0.0529	-2.12	.	28.2
SMILES	DAT uptake mod	PostGolgi yeast	D1 allo mod	Cav32 inh	PLAP act	PostGolgi ctrl
Cc1cc(C)cc(NC(=S)NCCN2CCOCC2)c1	-0.00921	.	.	0.0252	.	.
COc1ccc(CCn2c(C)cc(C(=O)CSc3nnnn3-c3ccccc3)c2C)cc1	-0.00512	-6.3	.	-0.276	1	3.3
Cc1cc(C)c(C(=O)COC(=O)[C@H](C)Nc2ccc(C(F)(F)F)cc2[N+](=O)[O-])c(C)c1	0.264	2.0	.	-4.37*	0.9	5.1
c1ccc(-c2ccc(-c3nc(-c4ccccn4)no3)cc2)cc1	0.302	-8.5	-9.56*	2.06	1	17.7
c1ccc(-c2ccc3c(c2)c2c4n3CCN=C4CCC2)cc1	1.66	0.7	.	0.0874	1.5	13.9
Cc1csc(NC(=O)CSc2ncnc3c2cnn3-c2ccccc2Cl)n1	0.241	1.0	-2.1	-5.54*	1.4	31.7*
CCn1c(SCC(=O)c2ccc(O)c(O)c2)nnc1-c1ccc(C)cc1	-0.862	-1.0	.	0.694	1.1	16.2
O=[N+]([O-])c1ccc(N/N=C/c2c[nH]c3ccccc23)cc1	-0.505	98.7*	.	-0.173	0.7	91.0*
CCn1c(=O)cc(SCC(=O)NCc2ccccn2)c2ccccc21	0.115	3.3	0.372	.	1	-3.6
O=C(CC1SC(=O)N(Cc2cccc3ccccc23)C1=O)Nc1nccs1 (stereo not drawn)	0.664	-23.7	.	0.0222	0.9	33.0*
COCCN(Cc1cc2cc(C)cc(C)c2nc1Cl)C(=O)Nc1ccccc1	0.449	-1.7	.	-1.24	1.4	35.4*
CCN(CC)c1ccc(N2C(=O)/C(=C/c3cccnc3)SC2=S)cc1	-0.191	8.8	.	0.0342	1.2	1.9
CCC(C(=O)Nc1cc(C)on1)c1ccccc1 (stereo not drawn)	-0.138	3.1	.	0.122	0.8	-10.5
O=C(CSCc1ccccc1)NNC(=S)Nc1cccc(Cl)c1Cl	0.222	-6.7	.	-2.81	1	31.4*
Cc1sc2nc3n(c(=O)c2c1C)Cc1ccccc1-3	.	.	0.285	.	0.9	.
CCn1cc(C(=O)NCCCN2CCC(C)CC2)c2cc(OC)c(OC)cc2c1=O	0.0691	-1.4	0.14	.	1.7	-2.6
NC(=O)CSc1nnc(COc2ccccc2)n1C1CCCCC1	.	.	-0.0279	.	1.2	.
COC(=O)c1ccccc1NC1=C/C(=N\S(=O)(=O)c2cccs2)c2ccccc2C1=O	-3.04*	-4.3	.	-2.61	0.8	19.0
O=C(CSc1nnc(-c2ccccc2Br)o1)Nc1cccc2ccccc12	-0.666	0.5	-0.938	-0.106	0.8	2.9
CCOc1cccc(C(=O)Nc2ccc(N3CCN(S(C)(=O)=O)CC3)cc2)c1	-0.133	-1.9	-0.759	-0.0194	0.9	-2.5
O=c1nc2n(c3ccc(Br)cc13)CCS2	-0.541	.	.	0.544	.	.
CCOc1ccccc1NC(=O)CSc1nnc(-c2ccccc2Cl)n1Cc1ccco1	1.64	-1.9	-0.188	-7.66*	1.4	15.6
O=C(Cn1c(NCCCO)nc2ccccc21)c1cccs1	0.00356	.	-0.0119	0.00215	.	.
Cc1cccc(-c2nsc(SCC(=O)NCc3ccco3)n2)c1	0.136	-5.2	-0.0315	-3.93*	0.9	13.8
